High-throughput results: PubChem, National Center for Advancing Translational Sciences (NCATS)
VP16 counter: Gal4-VP16 reporter inhibition counter-screen | Drosophila S2 Gal4-VP16 UAS-luciferase, luminescence, 20 h | Potency, µM (doses to about 53.6 µM), most hits filed as inhibitors | hit rate 3.5% among 310,000 | AID 2546;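 also: Gal4-VP16 expression switched on by copper sulfate through the metallothionein promoter; nearly all actives have a fitted effect of over 50% in size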
KB-3-1 tox: KB-3-1 parental cell cytotoxicity | KB-3-1 viability, CellTiter-Glo ATP luminescence, 72 h | Potency, µM (series often up to 46.1 µM), hits mostly cytotoxic | hit rate 1.4% among 400,000 | AID 1347075; also: nearly all actives have a fitted effect of over 60% in size
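KB-3-1 parental drug-naive adenocarcinoma cells in DMEM/10% FBS, incubated 72 h at 37 C with pin-transferred compounds across a concentration series. Viability by CellTiter-Glo luminescence; concentration-response curves fitted after normalization.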
RORgamma inh: inhibitors of mouse ROR gamma transcriptional activity; hit rate 5.4% among 310,000; Drosophila S2 Gal4-RORgamma UAS-luciferase reporter, 20 h; Potency, µM (highest dose often 53.6 µM), most hits filed as inhibitors; P51450; also: nearly all actives have a fitted effect of over 60% in size
Target sequence (P51450 whole entry, looked up, the tested form may be a part): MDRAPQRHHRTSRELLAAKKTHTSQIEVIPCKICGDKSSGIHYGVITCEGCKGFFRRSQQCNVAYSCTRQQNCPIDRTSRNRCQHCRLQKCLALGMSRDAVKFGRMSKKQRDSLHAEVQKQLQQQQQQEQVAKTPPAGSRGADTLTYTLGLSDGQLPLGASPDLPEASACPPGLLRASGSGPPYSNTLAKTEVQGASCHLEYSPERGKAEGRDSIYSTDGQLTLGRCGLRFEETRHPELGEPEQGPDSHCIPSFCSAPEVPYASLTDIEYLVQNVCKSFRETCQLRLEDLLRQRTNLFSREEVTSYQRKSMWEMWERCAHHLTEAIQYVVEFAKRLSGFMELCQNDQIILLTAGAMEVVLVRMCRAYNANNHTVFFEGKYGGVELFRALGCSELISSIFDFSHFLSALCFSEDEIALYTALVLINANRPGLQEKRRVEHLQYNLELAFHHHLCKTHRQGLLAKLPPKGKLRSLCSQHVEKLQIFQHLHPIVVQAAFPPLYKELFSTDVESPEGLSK
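In this cell-based reporter format, copper sulfate (700 uM final) drives Gal4–ROR gamma fusion expression from a metallothionein promoter in Drosophila Schneider cells; compounds preincubated 1 hr, reporter read after 20 hr at ambient temperature.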
KB-V1 MDR tox: KB-V1 MDR subline cytotoxicity; KB-V1 MDR cells viability, CellTiter-Glo, 72 h; Potency, µM (top dose mostly 46.1 µM), usual class: cytotoxic; hit rate 3.4% among 400,000; AID 1347076; also: nearly all actives have a fitted effect of over 60% in size
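In this primary screen, KB-V1 cells overexpressing P-gp are incubated with library compounds (lowest to highest concentration) for 72 h at 37 degrees C before a luminescent ATP viability read.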
SW480 rerep: induces DNA re-replication in SW480 colon adenocarcinoma cells | hit rate 1.8% among 340,000 | SW480 DNA re-replication, Hoechst DNA content imaging, 48 h | Potency, µM (doses to about 46.1 µM), most hits filed as activators | AID 624297; also: nearly all actives have a fitted effect of over 55% in size
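Treated cells incubate 48 hr (37 C, 5% CO2), are stained 40 min with Hoechst, and nuclear fluorescence is enumerated; a rise in nuclei with high DNA signal marks re-replication.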
MCF10A rerep: induces DNA re-replication in MCF 10a normal breast cells; Potency, µM (titrated, usually from 46.1 µM), most hits filed as activators; hit rate 2.9% among 350,000; MCF 10A DNA re-replication, Hoechst nuclear intensity, 48 h; also: nearly all actives have a fitted effect of over 50% in size
Numbers stand for hits; [ ] = dose if it differs, or a comment. Rows were chosen to be rich in hits. Some 10% of all compounds tested hit in one or more screens of this group. Calls follow the shape of the dose curve; as a rule, active = well fitted curve in the direction sought with a large enough effect; inconclusive = small, poorly fitted or top-dose-only effect, or another doubt; inactive = no such curve, though single readings can be large; an effect the other way counts as inactive or inconclusive.

`CC(=O)Nc1ccc(-c2cc(-c3ccccc3)nc(-c3ccccc3)n2)cc1` gave VP16 counter inactive, KB-3-1 tox inactive, RORgamma inh inactive, KB-V1 MDR tox inactive, SW480 rerep inactive and MCF10A rerep inconclusive.
For COC[C@H]1O[C@@H](c2c(OC)cc(OC)cc2OC)[C@H](OC)[C@@H](OC)[C@@H]1OC the results were VP16 counter inactive and RORgamma inh inactive.
For NC(=O)NCCC1=CCCCC1 the results were VP16 counter inactive, KB-3-1 tox inactive, RORgamma inh inactive, KB-V1 MDR tox inactive, SW480 rerep inactive and MCF10A rerep inactive.
`O=C(O)Cc1sc(Nc2cccc3ccccc23)nc1-c1ccccc1` gave KB-3-1 tox inactive, KB-V1 MDR tox inactive, SW480 rerep inactive and MCF10A rerep inactive.
O=C(CNc1cccc(Cl)c1)NNC(=S)NCc1ccccc1 was read as VP16 counter inactive, KB-3-1 tox inactive, RORgamma inh 14.1µM, KB-V1 MDR tox inactive, SW480 rerep inactive and MCF10A rerep inactive.
For CCc1ccccc1NC(=O)CN(C)S(=O)(=O)c1cccc2nsnc12 the results were KB-3-1 tox inactive and KB-V1 MDR tox inactive.
COc1ccc(N2C3=C(C(=O)CC(C)(C)C3)C(c3ccccc3OC)C3=C2CC(C)(C)CC3=O)cc1 was read as VP16 counter inactive, KB-3-1 tox inactive, RORgamma inh inactive, KB-V1 MDR tox inconclusive, SW480 rerep 18µM and MCF10A rerep 16µM.
O=C(O)c1ccc(N2C(=O)CC(SC(=Nc3ccccc3)Nc3ccccc3)C2=O)cc1 (centres undefined) was read as VP16 counter inactive, KB-3-1 tox inactive, RORgamma inh inactive, KB-V1 MDR tox inactive, SW480 rerep inactive and MCF10A rerep inactive.
O=c1c2cccnc2[nH]c(=S)n1CCCN1CCN(c2ccccc2F)CC1 was read as VP16 counter inactive, KB-3-1 tox 13µM, RORgamma inh 2.2µM, KB-V1 MDR tox inactive, SW480 rerep inactive and MCF10A rerep inconclusive.
Nc1cccc(B(O)O)c1 was read as VP16 counter inactive, KB-3-1 tox inactive, RORgamma inh inactive and KB-V1 MDR tox inconclusive.
For Cc1ccnc(NC(=O)/C=C/c2ccccc2Cl)c1 the results were VP16 counter 5.6µM, KB-3-1 tox inactive, RORgamma inh 3.5µM, KB-V1 MDR tox inconclusive, SW480 rerep inconclusive and MCF10A rerep inactive.
Screening Cc1[nH]n(-c2ccccc2)c(=O)c1N=Nc1cccc(C(=O)O)c1 returned VP16 counter 2.8µM, KB-3-1 tox inactive, RORgamma inh inconclusive, KB-V1 MDR tox inactive, SW480 rerep inactive and MCF10A rerep inactive.
CCN(CC)c1ccc2c(c1)OC(N)=C(C#N)C2c1cccnc1 (centres undefined) was read as VP16 counter inactive, KB-3-1 tox 0.041µM, RORgamma inh inactive, KB-V1 MDR tox 0.29µM, SW480 rerep 0.18µM and MCF10A rerep inconclusive.
Cn1c2c(c(=O)n(C)c1=O)C(C(F)(F)F)(C(F)(F)F)N=C(c1ccccc1Cl)N2 was read as VP16 counter inactive, KB-3-1 tox inconclusive, RORgamma inh inactive, KB-V1 MDR tox inconclusive, SW480 rerep inactive and MCF10A rerep inactive.
COc1cc(OC)c2c(C)c(CC(=O)NCc3ccccc3OC)c(=O)oc2c1 was read as KB-3-1 tox inactive and KB-V1 MDR tox inconclusive.
For O=C1CCC[C@H]2OC12[C@@H](O)CCc1ccccc1 (some centres undefined) the results were VP16 counter inactive[10 µM] and RORgamma inh inactive[10 µM].
`CCN(CC)S(=O)(=O)c1cccc(C(=O)N[C@H](C(=O)Nc2nc3ccc(F)cc3s2)C(C)C)c1` gave VP16 counter inactive, KB-3-1 tox 14.6µM, RORgamma inh inconclusive, KB-V1 MDR tox 5.8µM, SW480 rerep inconclusive and MCF10A rerep inconclusive.
Cc1cc(C)cc(NC(=S)Nc2ccc(Cl)c(Cl)c2)c1 was read as VP16 counter inconclusive, KB-3-1 tox inactive, RORgamma inh 10µM, KB-V1 MDR tox inconclusive, SW480 rerep inconclusive and MCF10A rerep inconclusive.
O=C(/C(=C/O)N=Nc1ccc(Cl)cc1)c1ccncc1 was read as VP16 counter inactive, KB-3-1 tox 13µM, RORgamma inh inactive, KB-V1 MDR tox inactive, SW480 rerep inconclusive and MCF10A rerep inconclusive.
`CCCS(=O)(=O)c1c(S(=O)(=O)CCC)c2c(C)cccn2c1C(=O)N/N=C/c1cc(O)cc(O)c1` gave VP16 counter inactive, KB-3-1 tox inconclusive, RORgamma inh inconclusive, KB-V1 MDR tox inactive, SW480 rerep 6.5µM and MCF10A rerep inconclusive.
Screening Cc1ccc(CN2CCN(/N=C/c3ccc(C)s3)CC2)c(C)c1 returned VP16 counter inactive, KB-3-1 tox inactive, RORgamma inh inactive, KB-V1 MDR tox 16µM, SW480 rerep 16µM and MCF10A rerep inactive.
Screening COc1ccc(NC(=O)c2nc[nH]c2C(=O)N2CCN(C(=O)OC(C)(C)C)CC2)cc1 returned VP16 counter inconclusive, KB-3-1 tox inactive, RORgamma inh inconclusive, KB-V1 MDR tox inactive, SW480 rerep inconclusive and MCF10A rerep inactive.
For Cc1nn(C)c(C)c1NC(=O)COc1ccc(Cl)cc1 the results were KB-3-1 tox inactive, KB-V1 MDR tox inactive, SW480 rerep inactive and MCF10A rerep inactive.
Cc1ccc2nc(COc3ccccc3NC(=O)c3ccc(F)cc3)cc(=O)n2c1 was read as KB-3-1 tox inactive and KB-V1 MDR tox inconclusive.
Cc1ccc(Cn2c(=N)c(C(=O)NCC3CCCO3)cc3c(=O)n4ccccc4nc32)cc1 (centres undefined) was read as VP16 counter inactive, KB-3-1 tox inactive, RORgamma inh inactive, KB-V1 MDR tox inactive, SW480 rerep 18µM and MCF10A rerep 3.3µM.
Cc1ccc(-c2nnc3c(C(F)(F)F)nc4ccccc4n23)cc1 was read as VP16 counter inactive, KB-3-1 tox inconclusive, RORgamma inh inactive, KB-V1 MDR tox 20.6µM, SW480 rerep 16.4µM and MCF10A rerep inconclusive.
For COc1ccc(OC)c(CCNC(=O)c2ccc3c(c2)N(Cc2ccc(F)cc2)CCS3)c1 the results were VP16 counter inactive, KB-3-1 tox inconclusive, RORgamma inh inactive, KB-V1 MDR tox inconclusive, SW480 rerep inactive and MCF10A rerep 13µM.
For Cc1ccc(-n2nc(C)c3c(-c4cccs4)c(C#N)c(N)nc32)cc1 the results were VP16 counter inactive, KB-3-1 tox inactive, RORgamma inh inconclusive, KB-V1 MDR tox inconclusive, SW480 rerep inconclusive and MCF10A rerep 8.2µM.
For O=C(c1ccco1)n1nc(-c2ccccc2)nc1NCc1ccccc1Cl the results were KB-3-1 tox inactive and KB-V1 MDR tox inactive.
Screening COCCNC(=O)CCSCc1ccccc1F returned VP16 counter inactive, KB-3-1 tox inactive, RORgamma inh inactive, KB-V1 MDR tox inactive, SW480 rerep inconclusive and MCF10A rerep 4.1µM.
